This is an account of results in paper PMC11574364.

Sequence of IGF2BP3 (O00425 1-176): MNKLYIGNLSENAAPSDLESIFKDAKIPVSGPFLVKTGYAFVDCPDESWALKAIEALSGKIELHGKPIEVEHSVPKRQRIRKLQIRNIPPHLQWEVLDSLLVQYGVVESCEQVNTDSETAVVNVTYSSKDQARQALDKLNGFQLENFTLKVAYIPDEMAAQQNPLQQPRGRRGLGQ

The target of the first assay is hnRNP-P2 (Homo sapiens, UniProt P35637). The assay can be described thus: protein domain microarray probed with biotinylated miRNA; Domain array: 20 mM Tris-HCl pH 7.4, 200 mM KCl, 0.2 mM EDTA, 0.05% NP40, 2 ug/ul heparin, overnight 4 C. ORF array: PBS pH 7.0 with RNase inhibitor, 100 ng RNA; high values mean tight binding. As to conditions: ssRNA.
Sequence of hnRNP-P2 (P35637 265-390): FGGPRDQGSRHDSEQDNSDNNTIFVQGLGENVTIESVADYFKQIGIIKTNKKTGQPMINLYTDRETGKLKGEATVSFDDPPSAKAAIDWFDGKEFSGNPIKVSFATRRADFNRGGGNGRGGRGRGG
UGAGGUAGUAGGUUGUGUGGUU displayed a binding signal of 576 ± 71.1 fluorescence intensity.
Sequence CAGUGCAAUGAUGAAAGGGCAU yielded a binding signal of 40.3 ± 3.56 fluorescence intensity.
For UGAGGUAGUAGGUUGUAUAGUU, the binding signal was determined as 58.1 ± 13.9 fluorescence intensity.
Regarding AGAGGUAGUAGGUUGCAUAGUU, the binding signal came to 131 ± 2.9 fluorescence intensity.
The sequence UGAGGUAGUAGGUUGUAUGGUU gave a binding signal of 441 ± 19.8 fluorescence intensity.

The target of the next assay is T1, hnRNP-H2 (Homo sapiens, UniProt P55795).
T1 sequence: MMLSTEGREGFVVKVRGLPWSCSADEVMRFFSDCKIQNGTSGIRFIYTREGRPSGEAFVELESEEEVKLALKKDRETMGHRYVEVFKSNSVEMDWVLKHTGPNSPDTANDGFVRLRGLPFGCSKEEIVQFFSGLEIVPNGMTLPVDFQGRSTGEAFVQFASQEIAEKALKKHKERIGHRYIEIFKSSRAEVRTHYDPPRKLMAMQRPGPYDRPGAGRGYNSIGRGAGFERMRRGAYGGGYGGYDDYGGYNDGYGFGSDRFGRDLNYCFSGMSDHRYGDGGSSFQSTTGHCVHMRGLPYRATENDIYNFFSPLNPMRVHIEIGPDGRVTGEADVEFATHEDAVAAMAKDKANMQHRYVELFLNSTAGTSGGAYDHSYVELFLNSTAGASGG
Described as above. The following applies: ssRNA.
The sequence UGAGGUAGUAGGUUGUGUGGUU had a binding signal of 727 ± 35.9 fluorescence intensity.
Same read-out and setting: with CAGUGCAAUGAUGAAAGGGCAU the figure was 944.5 ± 8.38 fluorescence intensity; with UGAGGUAGUAGGUUGUAUAGUU, 258 ± 16.1 fluorescence intensity; with AGAGGUAGUAGGUUGCAUAGUU, 907 ± 16.1 fluorescence intensity.
In turn, UAGCUUAUCAGACUGAUGUUGA displayed a binding signal of 20 ± 0.509 fluorescence intensity.
In turn, UGAGGUAGUAGGUUGUAUGGUU had a binding signal of 663 ± 15.2 fluorescence intensity.

A further assay deals with T2, MTHFSD (Homo sapiens, UniProt Q2M296).
T2 sequence: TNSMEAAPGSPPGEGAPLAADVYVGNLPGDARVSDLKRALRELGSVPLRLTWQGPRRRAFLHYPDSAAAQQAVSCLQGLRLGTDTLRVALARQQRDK
The description is as above. The following applies: ssRNA.
In turn, UGAGGUAGUAGGUUGUGUGGUU yielded a binding signal of 439 ± 58.4 fluorescence intensity.
Sequence CAGUGCAAUGAUGAAAGGGCAU registered a binding signal of 349.3 ± 0.905 fluorescence intensity.
Same read-out and setting: with UGAGGUAGUAGGUUGUAUAGUU the figure was 133 ± 32.4 fluorescence intensity; with AGAGGUAGUAGGUUGCAUAGUU, 716 ± 48.4 fluorescence intensity; with UAGCUUAUCAGACUGAUGUUGA, 42.6 ± 13.9 fluorescence intensity.
As for UGAGGUAGUAGGUUGUAUGGUU, the binding signal came out at 488 ± 22.1 fluorescence intensity.

The next assay has as its target IGF2BP3 (Homo sapiens, UniProt O00425). The description is as above. As to conditions: ssRNA.
Turning to UGAGGUAGUAGGUUGUGUGGUU, the binding signal was 36.9 ± 7.82 fluorescence intensity.
For the sequence CAGUGCAAUGAUGAAAGGGCAU, the binding signal amounted to 20.1 ± 2.45 fluorescence intensity.
In turn, AGAGGUAGUAGGUUGCAUAGUU returned a binding signal of 46.2 ± 3.19 fluorescence intensity.
UGAGGUAGUAGGUUGUAUGGUU: the binding signal amounted to 22.9 ± 3.19 fluorescence intensity.

For a further assay, the target named is T3, NCBP2L (Homo sapiens, UniProt A6PVI3).
T3 sequence: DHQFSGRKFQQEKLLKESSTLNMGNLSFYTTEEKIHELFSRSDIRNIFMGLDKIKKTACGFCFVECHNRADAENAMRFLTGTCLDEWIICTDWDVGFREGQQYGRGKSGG
The description is as above. The following applies: ssRNA.
Sequence UGAGGUAGUAGGUUGUGUGGUU returned a binding signal of 239 ± 6.08 fluorescence intensity.
For the sequence CAGUGCAAUGAUGAAAGGGCAU, the binding signal amounted to 162 ± 7.95 fluorescence intensity.
Sequence UGAGGUAGUAGGUUGUAUAGUU displayed a binding signal of 40.6 ± 4.36 fluorescence intensity.
In the case of AGAGGUAGUAGGUUGCAUAGUU, the binding signal worked out at 202 ± 9.81 fluorescence intensity.
The sequence UAGCUUAUCAGACUGAUGUUGA registered a binding signal of 43.9 ± 1.85 fluorescence intensity.
In the case of UGAGGUAGUAGGUUGUAUGGUU, the binding signal is 180 ± 10.2 fluorescence intensity.

For a further assay, the target named is hnRNP-I(1-2) (Homo sapiens, UniProt P26599). The assay is described as above. The following applies: ssRNA.
Sequence of hnRNP-I(1-2) (P26599 40-280): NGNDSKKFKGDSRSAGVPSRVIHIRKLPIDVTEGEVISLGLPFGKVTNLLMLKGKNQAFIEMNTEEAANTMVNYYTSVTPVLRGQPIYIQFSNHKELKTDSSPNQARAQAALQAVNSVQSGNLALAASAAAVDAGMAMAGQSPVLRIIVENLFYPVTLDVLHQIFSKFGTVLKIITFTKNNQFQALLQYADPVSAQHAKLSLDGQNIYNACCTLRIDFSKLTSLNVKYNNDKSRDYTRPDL
Sequence UGAGGUAGUAGGUUGUGUGGUU registered a binding signal of 994 ± 33.7 fluorescence intensity.
CAGUGCAAUGAUGAAAGGGCAU showed a binding signal of 185 ± 5.4 fluorescence intensity.
As for UGAGGUAGUAGGUUGUAUAGUU, the binding signal is 293 ± 83.2 fluorescence intensity.
AGAGGUAGUAGGUUGCAUAGUU: the binding signal worked out at 1010 ± 92.8 fluorescence intensity.
Same read-out and setting: the result for UAGCUUAUCAGACUGAUGUUGA reads 72.7 ± 35.4 fluorescence intensity; that for UGAGGUAGUAGGUUGUAUGGUU, 911 ± 32.3 fluorescence intensity.

For a further assay, the target named is T4, LARP7(1) (Homo sapiens, UniProt Q4G0J3).
T4 sequence: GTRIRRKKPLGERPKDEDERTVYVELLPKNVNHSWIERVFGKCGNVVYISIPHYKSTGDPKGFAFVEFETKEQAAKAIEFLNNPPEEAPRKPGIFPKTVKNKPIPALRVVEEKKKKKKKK
The assay is described as above. As to conditions: ssRNA.
Consider UGAGGUAGUAGGUUGUGUGGUU, for which the binding signal was determined as 234 ± 9.55 fluorescence intensity.
The same measure, in the same setting: with CAGUGCAAUGAUGAAAGGGCAU the figure was 104 ± 10.5 fluorescence intensity; with UGAGGUAGUAGGUUGUAUAGUU, 35.35 ± 0.0495 fluorescence intensity; with AGAGGUAGUAGGUUGCAUAGUU, 137 ± 1.39 fluorescence intensity.
UGAGGUAGUAGGUUGUAUGGUU came in with a binding signal of 153.2 ± 0.424 fluorescence intensity.

Another assay deals with CELF5(1-2) (Homo sapiens, UniProt Q8N6W0). Described as above. As to conditions: ssRNA.
Sequence of CELF5(1-2) (Q8N6W0 20-233): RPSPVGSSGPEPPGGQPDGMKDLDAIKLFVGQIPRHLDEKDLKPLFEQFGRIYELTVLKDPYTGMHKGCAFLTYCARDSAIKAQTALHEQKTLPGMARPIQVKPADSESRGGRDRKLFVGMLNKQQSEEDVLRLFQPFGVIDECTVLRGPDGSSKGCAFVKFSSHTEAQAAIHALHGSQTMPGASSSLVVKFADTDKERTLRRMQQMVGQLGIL
UGAGGUAGUAGGUUGUGUGGUU gave a binding signal of 107 ± 9.34 fluorescence intensity.
Regarding CAGUGCAAUGAUGAAAGGGCAU, the binding signal is 52.7 ± 5.17 fluorescence intensity.
With UGAGGUAGUAGGUUGUAUAGUU, the binding signal was found to be 24.4 ± 2.19 fluorescence intensity.
Take AGAGGUAGUAGGUUGCAUAGUU: the binding signal worked out at 56.1 ± 4.7 fluorescence intensity.
Still for that read-out and setting: the result for UGAGGUAGUAGGUUGUAUGGUU reads 48 ± 2.14 fluorescence intensity.

The next assay has as its target EIF4H (Homo sapiens, UniProt Q15056). The description is as above. The following applies: ssRNA.
UGAGGUAGUAGGUUGUGUGGUU returned a binding signal of 208 ± 18.3 fluorescence intensity.
On the same count and under the same terms, with CAGUGCAAUGAUGAAAGGGCAU the figure was 71.2 ± 5.92 fluorescence intensity; with UGAGGUAGUAGGUUGUAUAGUU, 31.8 ± 3.73 fluorescence intensity; with AGAGGUAGUAGGUUGCAUAGUU, 115 ± 9.98 fluorescence intensity.
On the same count and under the same terms, the result for UGAGGUAGUAGGUUGUAUGGUU reads 93.9 ± 8.49 fluorescence intensity.
